Rows were chosen to be rich in hits. Some 4.1% of all compounds tested hit in one or more screens of this group.
tim23-1 inh – growth inhibitors of tim23-1 mutant yeast, primary screen, luminescence, uHTS. inhibition, % at 20 µM. S. cerevisiae tim23-1 growth, BacTiter-Glo luminescence, 24 h. 1.3% of 330,000 active;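 active = growth inhibition of the mutant yeast at or above 50%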;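 also: temperature-sensitive mutant grown at 25 °C; plate controls were DMSO-treated mutant yeast for no effect and medium wells lacking yeast for full effect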
NALP1 inh – NALP1 inflammasome inhibitors in reconstituted yeast, colorimetric, S. cerevisiae, triplicate retest; 0.61% of 280,000 active; inhibition, % at 10 µM; S. cerevisiae NALP1/ASC/caspase-1 growth, X-gal OD620, 72 h; in the data active = inhibition mostly above about 24%, no sharp cut-off; inactive = mostly below about 32%
TIM10 inh – growth inhibitors of isogenic TIM10 control yeast, primary screen, counter-screen for tim10-1 yeast inhibitor project, luminescence, uHTS; inhibition, % at 10 µM; 1.4% of 330,000 active; S. cerevisiae TIM10 strain growth, BacTiter-Glo luminescence, 24 h; AID 463195, 2010;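 active = inhibition of 40% or more at the single tested concentration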;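 also: wild-type TIM10 isogenic control strain grown at permissive 25 °C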
tim10-1 inh – growth inhibitors of tim10-1 mutant yeast, primary screen, luminescence, uHTS. S. cerevisiae tim10-1 ts strain growth, BacTiter-Glo, 24 h. inhibition, % at 20 µM. 2.2% of 330,000 active. AID 463190, 2010;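 active = inhibition of at least 40%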;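 also: mutant grown at 25 °C; 0% = DMSO wells with yeast and 100% = wells holding no yeast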
NLRP3 yeast inh – NALP3 inflammasome inhibitors in reconstituted yeast, primary screen, luminescence, uHTS; 0.39% of 330,000 active; Yeast reconstituted NLRP3/ASC/caspase-1, beta-gal luminescence, 24 h; inhibition, % at 10 µM; AID 2825, 2010;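 active = inhibition of 50% or more; inactive = inhibition below 50%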;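 also: plate controls were induced DMSO wells for no effect and uninduced yeast grown without galactose for full effect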
tim10-1 conf – growth inhibitors of tim10-1 mutant yeast, confirmation, single concentration, luminescence, S. cerevisiae | shares compounds with tim10-1 inh | S. cerevisiae tim10-1 ts strain growth, BacTiter-Glo, 24 h | inhibition, % at 20 µM | 56% of 7,400 active | AID 463213, 2010;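 active = inhibition of yeast growth at or above a set limit in either of two repeat tests at 20 µM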;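 also: tim10-1 mutant grown at permissive 25 °C to find synthetic lethal compounds; 0% = DMSO yeast wells and 100% = medium wells without yeast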
TIM10 conf – growth inhibitors of wild-type TIM10 yeast, confirmation, counter-screen for tim10-1 synthetic lethality project, single concentration, luminescence, S. cerevisiae. S. cerevisiae tim10 strain growth, BacTiter-Glo luminescence, 24 h. shares compounds with TIM10 inh. AID 463215, 2010. 63% of 4,600 active. inhibition, % at 10 µM;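 active = inhibition of yeast growth at or above a set limit in either of two replicates at 10 µM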;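 also: this counterscreen used the strain with wild-type TIM10; 0% = yeast with DMSO and 100% = medium wells lacking yeast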
tim23-1 confirm – tim23-1 mutant yeast growth inhibitors, confirmation, luminescence, single concentration | inhibition, % at 20 µM | S. cerevisiae tim23-1 growth, BacTiter-Glo luminescence, 24 h | shares compounds with tim23-1 inh | 83% of 4,400 active;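 active = inhibition above about 39% in either of two replicate wells at 20 µM, limit read from the data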;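 also: temperature-sensitive tim23-1 mutant grown at 25 °C; 0% = DMSO wells with yeast and 100% = medium wells without yeast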
* marks the source's active call; other numbers are inactive results.

How did CC(C)c1ccc2[nH]c(O)c(N=NC(=S)NCCc3ccccc3)c2c1 do in these assays?
tim23-1 inh: 1; NALP1 inh: 23; TIM10 inh: 17; tim10-1 inh: 25; NLRP3 yeast inh: 13

Results for O=C(O)/C(=C\c1ccccc1OC(F)F)Sc1nnc(-c2ccc(F)cc2)o1 ?
tim23-1 inh: 70*; NALP1 inh: 7; TIM10 inh: 59*; tim10-1 inh: 71*; NLRP3 yeast inh: -22; tim10-1 conf: 75*; TIM10 conf: 68*; tim23-1 confirm: 71*

What do the screens show for `Cc1cc(C)c2sc(NC(=O)C3=COCCO3)nc2c1`?
tim23-1 inh: 53*; NALP1 inh: 7; TIM10 inh: 43*; tim10-1 inh: 45*; NLRP3 yeast inh: 22; tim10-1 conf: 35*; TIM10 conf: 31; tim23-1 confirm: 40*

How did CC(=O)O/N=C(/c1nonc1N)N1CCN(c2ccc([N+](=O)[O-])cc2Cl)CC1 do in these assays?
tim23-1 inh: 63*; NALP1 inh: 23; TIM10 inh: 75*; tim10-1 inh: 62*; NLRP3 yeast inh: -7; tim10-1 conf: 67*; TIM10 conf: 85*; tim23-1 confirm: 75*

What do the screens show for `CSc1nnc2c3cc(F)ccc3n(C)c2n1`?
tim23-1 inh: 51*; NALP1 inh: 15; TIM10 inh: 77*; tim10-1 inh: 48*; NLRP3 yeast inh: 34; tim10-1 conf: 61*; TIM10 conf: 81*; tim23-1 confirm: 50*

How did Nc1nnc(SC2CC(=O)N(c3ccccc3)C2=O)s1 (stereo unspecified) do in these assays?
tim23-1 inh: 59*; NALP1 inh: 37*; TIM10 inh: 30; tim10-1 inh: 66*; NLRP3 yeast inh: 22; tim10-1 conf: 53*; tim23-1 confirm: 58*

How did Cc1cccc(NC(=O)COC(=O)c2nn(C)c(=O)c3ccccc23)c1C do in these assays?
tim23-1 inh: 19; TIM10 inh: 4; tim10-1 inh: 5; NLRP3 yeast inh: 18

What do the screens show for `N/C(=N\OC(=O)c1ccc(Cl)cc1)c1[nH]ncc1Br`?
tim23-1 inh: 60*; TIM10 inh: 43*; tim10-1 inh: 66*; NLRP3 yeast inh: -11; tim10-1 conf: 63*; TIM10 conf: 37*; tim23-1 confirm: 59*

Results for O=C(Nc1nc2c(s1)CCc1ccccc1-2)c1ccco1 ?
tim23-1 inh: 58*; NALP1 inh: -4; TIM10 inh: 41*; tim10-1 inh: 55*; NLRP3 yeast inh: -7; tim10-1 conf: 49*; TIM10 conf: 47*; tim23-1 confirm: 61*

Results for COCCCn1c(SCC(=O)NC2CCCC2)nnc1-c1cccs1 ?
tim23-1 inh: -13; NALP1 inh: 15; TIM10 inh: 0; tim10-1 inh: -5; NLRP3 yeast inh: -10

What do the screens show for `Cc1cccc(OCc2nc(C#N)c(N3CC(C)CC(C)C3)o2)c1` (stereo unspecified)?
tim23-1 inh: 18; NALP1 inh: 39; TIM10 inh: 0; tim10-1 inh: 27; NLRP3 yeast inh: 7

Results for CCc1ccc(C(=O)CN(C#N)c2nc(C)cc(C)n2)cc1 ?
tim23-1 inh: 35; NALP1 inh: -4; TIM10 inh: 48*; tim10-1 inh: 42*; NLRP3 yeast inh: 9; tim10-1 conf: 15; TIM10 conf: -36

Results for COc1ccc(-c2cc(C(=O)N3CCCCCC3)c3ccccc3n2)c(OC)c1 ?
tim23-1 inh: 54*; NALP1 inh: 9; TIM10 inh: 22; tim10-1 inh: 42*; NLRP3 yeast inh: 10; tim10-1 conf: 22; tim23-1 confirm: 48*

Source: PubChem BioAssay
